Assay results published in PubChem BioAssay AID1851 (National Center for Advancing Translational Sciences (NCATS), 2009).
Screen size: about 16,000 compounds; about 5,100 (32%) were called active. Inconclusive results (about 25%) are left out. The call rests on the fitted dose curve; in most records, active means well fitted curve in the direction sought with a large enough effect; inconclusive means small, poorly fitted or top-dose-only effect, or effect the other way; inactive means no such curve, though single readings can be large or run the other way. The list shows a part of the results.

Biological target: Cytochrome P450 3A4 (Homo sapiens) (UniProt P08684)
Sequence (P08684 whole entry, looked up): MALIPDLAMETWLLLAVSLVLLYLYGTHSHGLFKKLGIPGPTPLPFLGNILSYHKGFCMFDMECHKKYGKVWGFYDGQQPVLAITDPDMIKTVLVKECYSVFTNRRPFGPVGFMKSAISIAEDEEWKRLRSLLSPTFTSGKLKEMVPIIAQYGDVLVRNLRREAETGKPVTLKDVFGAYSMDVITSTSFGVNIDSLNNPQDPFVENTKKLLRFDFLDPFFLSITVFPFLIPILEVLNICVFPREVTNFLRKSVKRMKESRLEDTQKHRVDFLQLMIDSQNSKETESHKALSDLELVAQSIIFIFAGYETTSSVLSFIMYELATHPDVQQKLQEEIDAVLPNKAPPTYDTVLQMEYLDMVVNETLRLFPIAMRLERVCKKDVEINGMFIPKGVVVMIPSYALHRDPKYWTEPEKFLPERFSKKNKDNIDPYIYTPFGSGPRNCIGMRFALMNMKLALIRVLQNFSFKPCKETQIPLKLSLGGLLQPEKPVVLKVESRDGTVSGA
Assay: Cytochrome panel assay with activity outcomes
Conditions: recombinant CYP, pro-luciferin dealkylation, luminescence, p450-cyp3a4; series mostly up to 57.1 µM; activity, negative = inhibition: at the top concentration
Experimental: The P450 gene superfamily is involved in the metabolism and clearance of xenobiotics. This assay used various human CYP P450 isozymes to measure the dealkylation of various pro-luciferin substrates to luciferin. The luciferin is then measured by luminescence after the addition of a luciferase detection reagent. Pro-luciferin substrate concentration in the assay was equal to its KM for its CYP P450 isozyme. Inhibitors and some substrates limit the production of luciferin, and decrease measured luminescence.
NCGC Assay Protocol Summary:
1, Reagent, 2 uL, Isozyme and Pro-Luciferin
2, Library compounds, 23 nl, 40 uM to 0.24 nM dilution series
3, Controls, 23 nl, Isozyme specific inhibitor
4, Reagent, 2 uL, NADPH regeneration solution
5, Incubation time, 60 min, Isozyme specific temperature
6, Reagent, 4ul, Detection reagent
7, Incubation time, 20 min, Isozyme specific temperature
8, Detection, 1 sec, ViewLux luminescent read
The luciferase-based P450-GloTM Screening Systems were obtained from Promega (Madison, WI) for CYP 1A2 (V9770), CYP 2C9 (V9790), CYP2 C19 (V9880), CYP 2D6 (V9890), and CYP 3A4 Luciferin-PPXE (V9910) and were adapted for 1,536-well microplates and an automated protocol. The control compounds furafylline for 1A2 (F124), sulfaphenazole for CYP 2C9 (S0758), ketoconazole for CYP 2C19 (K1003), quinidine for 2D6 (Q3625), and ketoconazole for 3A4 (K1003) were purchased from Sigma Aldrich (St. Louis, MO). Recombinant P450 enzymes were obtained from baculovirus constructs expressed in insect cells (BD/Gentest).
Medium-binding white solid Kalypsys plates used. Mixtures kept on ice. 1A2: 10 nM 1A2, 100 uM Luc-ME, 100 mM KPO4; 2C9: 10 nM 2C9, 100 uM Luc-H, 25 mM KPO4; 2C19: 5 nM 2C19, 10 uM Luc-H EGE, 50 mM KPO4; 2D6: 5 nM 2D6, 30 uM Luc-ME EGE, 100 mM KPO4; 3A4: 10 nM, 25 uM Luc-PPXE. All amounts are reflected in their final concentration, working concentration is 2x.
NADPH regeneration solution: 1.3 mM NADP+, 3.3 mM glucose-6-phosphate, 3.3 mM MgCl2, 0.4 U/mL glucose-6-phosphate dehydrogenase for all isozymes, 200 mM KPO4 for 3A4. Mixture prepared at RT but kept on ice during automated run.
RT incubation in auxilliary plate hotel for 1A2, 2D6, and 3A4; 37C for 2C9 and 2C19.
Keywords: P450, CYP1A2, CYP2C19, CYP2C9, CYP2D6, CYP3A4, Luciferase, MLSMR, MLSCN, NIH Roadmap, qHTS, NCGC
On the % scale 0 is the no-effect control and ±100 the full control effect.

SMILES	AC50	activity, negative = inhibition
N[C@@H](Cc1ccnnc1)C(=O)O		-3.75% [at 11.4 µM] (inactive)
Cc1noc(C)c1-c1nc(NCc2cccs2)c2ccccc2n1	6.31 µM (active)	
N#Cc1c[nH]n2c(=O)c3c(nc12)CCCC3		4.63% (inactive)
CCNc1ncc2nc(-c3cccs3)c(=O)n(Cc3ccc(F)cc3)c2n1	15.8 µM (active)	
Cc1cc(Oc2ccccc2)nc(-c2ccccc2)n1		12.9% (inactive)
CC(=O)NC(NC(C)=O)c1ccc(Br)cc1		8.11% (inactive)
COC(=O)[C@@]1(Cc2ccc(OC)cc2)[C@H]2c3cc(C(=O)N(C)C)[nH]c3C[C@H]2CN1C(=O)c1ccccc1	1.58 µM (active)	
COc1ccc(C)cc1NC(=O)c1cc2cc3ccc(C)cc3nc2o1		-12.1% (inactive)
CCCS(=O)(=O)N1CCCC(C(=O)NCCCN2CCN(c3ccccc3F)CC2)C1 (stereo unspecified)		-20.6% (inactive)
COc1ccc(C(=O)NCS(=O)(=O)c2ccc(C)cc2)cc1	14.1 µM (active)	
Cn1c(C(N)=O)cnc1Sc1ncc(C(F)(F)F)cc1Cl		-8.93% (inactive)
CO[C@]1(NC(=O)C2SC(=C(C(N)=O)C(=O)O)S2)C(=O)N2C(C(=O)O)=C(CSc3nnnn3C)CS[C@H]21 (stereo partly specified)		-2.24% [at 25.6 µM] (inactive)
C=CCSc1nn2c(=O)c3ccccc3nc2s1	20 µM (active)	
COc1ccc(O[C@H]2C=C[C@@H](c3ccccc3)O[C@H]2CO/N=C\C[C@@H]2C=C[C@H](OC(C)=O)[C@H](COC(C)=O)O2)cc1	3.98 µM (active)	
Cc1cc(OC(=O)c2cc(F)c(F)cc2Cl)nc(C)n1	inactive	
O=C(COc1ccccc1)Nc1ccc(-c2nnc(-c3ccco3)o2)cc1		18.1% (inactive)
Cc1ccc2c(c1)N[C@H](c1ccc(C(=O)O)cc1)c1cccn1-2	0.0501 µM (active)	
CCCCOc1ccc(OC(=O)c2cccnc2)cc1		-18.3% (inactive)
N#CCSc1ncnc2c1cnn2CCO		-21.9% (inactive)
COC(=O)c1ccc(NC(=S)NC2CCCCC2)cc1		-15.8% (inactive)
C#CCCCCCCCCCCCCCCCC(=O)O		-17.5% (inactive)
CN1CCN(c2ncc3nc(-c4cn(C)c5ccccc45)c(=O)n(CCc4ccccc4)c3n2)CC1	15.8 µM (active)	
CCNc1ncc2nc(-c3cccs3)c(=O)n(Cc3cccs3)c2n1	6.31 µM (active)	
O=C(O)/C=C\C(=O)NCc1ccccc1		-2.17% (inactive)
CCn1cc(C(=O)O)c(=O)c2cc3c(cc21)OCO3		3.68% (inactive)
O=C(c1cnccn1)N1CCC2(CCN(Cc3nccs3)CC2)CC1		27.4% (inactive)

SMILES	AC50	activity, negative = inhibition
CC(=O)C=NCC(=O)O		-0.504% [at 11.4 µM] (inactive)
COc1ccc(C2(CNC(=O)/C=C/c3ccco3)CCCC2)cc1OC	3.55 µM (active)	
Cc1cnc(CNc2ccnc(-c3cccc(C#N)c3)n2)cn1	12.6 µM (active)	
Cc1ccc(S(=O)(=O)N[C@H](CO)C(=O)O)cc1		-3.82% [at 11.4 µM] (inactive)
COc1ccc(N(CC(=O)NCc2cccc(OC)c2)S(=O)(=O)c2c(C)noc2C)cc1	1.78 µM (active)	
Cc1ccc(OCC(=O)Nc2ccccc2-c2ccccc2)cc1	20 µM (active)	
CN(C(=O)c1c(O)c2ccccc2n(C)c1=O)c1ccccc1		-26.7% (inactive)
CCCC[C@H]1C[C@@H]1[C@@H]1N(P(=O)(c2ccccc2)c2ccccc2)C[C@@](O)(c2ccccc2)CC12CC2	2 µM (active)	
COc1cccc(-c2noc(Cn3nc(C)c([N+](=O)[O-])c3C)n2)c1	14.1 µM (active)	
C/C(=C\c1ccco1)C1C(C#N)=C(N)Oc2n[nH]c(-c3ccccc3)c21 (stereo unspecified)	3.98 µM (active)	
COc1ccccc1CN(Cc1cc2cc(C)cc(C)c2[nH]c1=O)Cc1nnnn1CC1CCCO1 (stereo unspecified)	10 µM (active)	
O=[N+]([O-])c1ccc2c(c1)Cc1cc(N=Cc3ccc4c(c3)OCO4)ccc1-2		-16.1% [at 11.4 µM] (inactive)
O=C(c1ccncc1)N1CCC[C@@]2(CCN(c3ccccn3)C2)C1	7.94 µM (active)	
O=C(Nc1ccc(Nc2ccc3c(c2)C(=O)c2ccccc2C3=O)c2c1C(=O)c1ccccc1C2=O)c1ccccc1		-7.98% [at 11.4 µM] (inactive)
O=C(O)c1nnsc1COCc1ccccc1		-0.287% [at 11.4 µM] (inactive)
CCOC(=O)c1cc2c(=O)n3ccccc3nc2n(CCCOC)c1=NC(C)=O		11.8% (inactive)
C[C@@]12CCC(=O)C=C1CC[C@@H]1[C@@H]2[C@H](O)C[C@]2(C)[C@@H]1CC[C@]2(O)C(=O)COC(=O)CCC(=O)O		-3.21% (inactive)
COC(=O)[C@H](CCSC)NC(=O)C/C=C\[C@@H](C)CO		-19.4% [at 11.4 µM] (inactive)
CCOc1cc(/C=N/NC(=O)CNc2cccc(C)c2)ccc1OC(=O)c1ccccc1		23.3% (inactive)
O=S1(=O)N[C@H]2CC[C@@H]3NS(=O)(=O)N[C@H]4CC[C@H](N1)N4S(=O)(=O)N23		5.02% [at 11.4 µM] (inactive)
O=C(O)CCC(=O)N1CCc2cc(S(=O)(=O)NCc3cccs3)ccc21		-13.1% (inactive)
Cc1ccc(/S(C)=N/S(=O)(=O)c2ccc(C)cc2)cc1 (stereo unspecified)		-0.155% [at 2.29 µM] (inactive)
CC1(C)CC2(CC(c3cccs3)c3cc(Cl)c(O)cc3O2)NC(=S)N1 (stereo unspecified)		-22.1% [at 2.29 µM] (inactive)
CCOC(=O)C1CCCN(S(=O)(=O)c2ccccc2)C1 (stereo unspecified)		-22.8% (inactive)
O=C(O)CSCNC(=O)CC12CC3CC(CC(C3)C1)C2	0.224 µM (active)	
